Source: PubChem BioAssay (Tox21)
Several values for one entry are separate records, joined by “and”; a condition that tells them apart may be missing. Equal entries are not always repeated. Inconclusive results are not listed. More than one record can exist for a structure, and the calls need not agree. Activity calls are given as the source filed them. Unless noted, calls come from the whole dose curve.

Tests used:
[1] = Nuclear factor erythroid 2-related factor 2/antioxidant responsive element (Nrf2/ARE) small molecule agonists: qHTS cell viability counter screen in human keratinocytes (AID 1919968; active = well fitted curve in the direction sought with a large enough effect in the repeat runs; an effect the other way counts as inactive or inconclusive; note: nearly all actives have a fitted effect of over 55% in size)
Procedure, shortened: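 Parallel cytotoxicity read: KeratinoSens HaCaT cells, compound treatment 23 h, viability by CellTiter-Fluor fluorescence 1 h post-reagent.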

[2] = Nuclear factor erythroid 2-related factor 2/antioxidant responsive element (Nrf2/ARE) small molecule agonists: luciferase reporter gene qHTS assay in human keratinocytes (AID 1919969); note: nearly all actives have a fitted effect of over 35% in size; note: potency is the fitted concentration of half-maximal effect
[3] = biological target: Gonadotropin-releasing hormone receptor (Homo sapiens) (UniProt P30968); assay: Human gonadotropin-releasing hormone receptor (GnRHR) small molecule agonists, calcium flux assay in GnRHR-HEK293 cells (AID 1920063); note: nearly all actives have a fitted effect of over 35% in size
Chain of Gonadotropin-releasing hormone receptor (Homo sapiens) (P30968 whole entry, looked up): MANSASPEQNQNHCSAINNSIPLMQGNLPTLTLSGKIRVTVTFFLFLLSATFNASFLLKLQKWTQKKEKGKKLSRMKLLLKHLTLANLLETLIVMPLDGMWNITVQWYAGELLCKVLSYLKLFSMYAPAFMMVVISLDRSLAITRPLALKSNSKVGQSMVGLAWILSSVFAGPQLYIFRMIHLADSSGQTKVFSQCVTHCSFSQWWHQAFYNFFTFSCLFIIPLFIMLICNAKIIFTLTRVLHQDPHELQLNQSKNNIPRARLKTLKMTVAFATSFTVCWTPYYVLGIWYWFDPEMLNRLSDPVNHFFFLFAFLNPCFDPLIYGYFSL
Procedure, shortened: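 Calcium flux, agonist mode, human GnRHR stably integrated in HEK293; dye 1 h at 37 C before compound; Ex/Em=480/540 kinetic read, 3 min; 15 concentrations, triplicate.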

[4] = biological target: KiSS-1 receptor (Homo sapiens) (UniProt Q969F8); assay: Human kisspeptin (KISS1R) small molecule agonists, calcium flux assay in KISS1R-HEK293 cells (AID 1920064; active = well fitted curve in the direction sought with a large enough effect in the repeat runs; an effect the other way counts as inactive or inconclusive)
Chain of KiSS-1 receptor (Homo sapiens) (Q969F8 whole entry, looked up): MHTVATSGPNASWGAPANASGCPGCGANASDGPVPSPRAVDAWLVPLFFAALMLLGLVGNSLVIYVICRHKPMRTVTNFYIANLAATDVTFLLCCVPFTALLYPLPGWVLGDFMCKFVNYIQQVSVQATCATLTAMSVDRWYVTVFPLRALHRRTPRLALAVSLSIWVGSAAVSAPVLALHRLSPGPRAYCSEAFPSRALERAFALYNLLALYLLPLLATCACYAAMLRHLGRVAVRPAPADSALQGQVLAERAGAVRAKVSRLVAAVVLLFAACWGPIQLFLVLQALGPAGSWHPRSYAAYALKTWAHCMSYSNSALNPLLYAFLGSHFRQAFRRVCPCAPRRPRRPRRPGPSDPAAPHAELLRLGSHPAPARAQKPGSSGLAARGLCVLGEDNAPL
Procedure, shortened: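 Triplicate 15-concentration series were applied to dye-loaded human KISS1R HEK293 cells, and agonist-evoked calcium fluorescence was captured for 3 min.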

[5] = G protein-coupled receptor (GPCR) small molecule agonists, calcium flux assay: HEK293 wild type cell line counter screen (AID 1920065)
Procedure, shortened: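 Non-specific calcium responders were flagged by adding DMSO-dissolved compounds to dye-loaded cells and reading 480/540 nm fluorescence each second for 3 min; ATP served as positive control.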

[6] = p53 small molecule agonists, cell-based qHTS assay with human liver microsomes (AID 1963577)
Procedure, shortened: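 Compounds act here after metabolic activation: human liver microsomes and NADPH, both at 0.5 mg/mL final, were co-added to p53RE-bla cells. Incubation ran 16 h at 37 C, followed by LiveBLAzer detection.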

[7] = p53 small molecule agonists, cell-based qHTS assay with rat liver microsomes (AID 1963578)
Procedure, shortened: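 Read-out is beta-lactamase reporter fluorescence (LiveBLAzer, 2 h, room temperature, dark) in p53RE-bla cells treated 16 h at 37 C with compound, rat liver microsomes and NADPH, both 0.5 mg/mL final.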

[8] = p53 small molecule agonists, cell-based qHTS assay with human liver microsomes: qHTS cell viability counter screen (AID 1963579); note: nearly all actives have a fitted effect of over 45% in size
Procedure, shortened: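 Cells carrying the p53 response-element beta-lactamase reporter are treated for 16 h at 37 C with test compounds in the presence of human liver microsomes and NADPH (both 0.5 mg/mL final); ATP-based CellTiter-Glo luminescence then reports viability.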

[9] = p53 small molecule agonists, cell-based qHTS assay with rat liver microsomes: qHTS cell viability counter screen (AID 1963580); note: nearly all actives have a fitted effect of over 45% in size
Procedure, shortened: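 After the beta-lactamase ratio was read, CellTiter-Glo was added to the same wells and luminescence measured at 30 min; cells had been treated 16 h at 37 C with compounds, rat liver microsomes and NADPH (0.5 mg/mL final each).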

[10] = p53 small molecule agonists, cell-based qHTS assay: qHTS cell viability counter screen (AID 1963581); note: nearly all actives have a fitted effect of over 45% in size
Procedure, shortened: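 Multiplexed with the reporter read, a CellTiter-Glo step (30 min, room temperature) gauges ATP-based viability of HCT-116 p53RE-bla cells after 16 h compound incubation at 37 C.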

[11] = p53 small molecule agonists, cell-based qHTS assay (AID 1963582; active = well fitted activation curve with a large enough effect in the signal ratio in the repeat runs, not every such curve was filed as active; the % refers to the signal ratio)
Procedure, shortened: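 Beta-lactamase reporter cells (p53RE-bla) treated with compounds for 16 h at 37 C; FRET substrate, 2 h, room temperature; fluorescence intensity.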

[12] = biological target: 5-hydroxytryptamine receptor 2A (Homo sapiens) (UniProt P28223); assay: 5-hydroxytryptamine receptor 2A (HTR2A) small molecule antagonists, cell-based qHTS assay (AID 1963586); note: nearly all actives have a fitted effect of over 45% in size; note: potency is the fitted concentration of half-maximal effect
Chain of 5-hydroxytryptamine receptor 2A (Homo sapiens) (P28223 whole entry, looked up): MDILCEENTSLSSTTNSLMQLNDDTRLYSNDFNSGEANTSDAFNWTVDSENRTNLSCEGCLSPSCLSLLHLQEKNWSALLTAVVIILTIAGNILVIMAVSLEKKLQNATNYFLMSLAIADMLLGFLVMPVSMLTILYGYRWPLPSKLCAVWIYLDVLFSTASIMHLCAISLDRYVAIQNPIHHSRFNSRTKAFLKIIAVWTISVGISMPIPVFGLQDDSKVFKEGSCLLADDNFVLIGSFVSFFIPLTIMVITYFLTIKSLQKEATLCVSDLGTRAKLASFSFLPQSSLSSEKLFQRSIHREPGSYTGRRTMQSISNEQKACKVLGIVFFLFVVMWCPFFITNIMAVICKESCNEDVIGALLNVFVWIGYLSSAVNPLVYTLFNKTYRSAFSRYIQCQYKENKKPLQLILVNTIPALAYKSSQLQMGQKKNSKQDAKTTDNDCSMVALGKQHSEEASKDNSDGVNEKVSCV
Procedure, shortened: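 CHO cells stably expressing human HTR2A were plated for 18 h at 37 C, then loaded with calcium dye for 1 h. Compounds were preincubated 5 min at room temperature before DOI (4 nM solution) was added. Kinetic fluorescence was read for 3 min.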

[13] = biological target: 5-hydroxytryptamine receptor 2A (Homo sapiens) (UniProt P28223); assay: 5-hydroxytryptamine receptor 2A (HTR2A) small molecule agonists, cell-based qHTS assay (AID 1963587); note: nearly all actives have a fitted effect of over 30% in size; note: potency is the fitted concentration of half-maximal effect
Procedure, shortened: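 CHO cells stably expressing human HTR2A, plated 18 h, loaded with calcium dye 1 h at 37 C. Agonist mode: compounds added and intracellular calcium fluorescence recorded kinetically for 2 min at 1 sec intervals.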

[14] = biological target: Muscarinic acetylcholine receptor M1 (Homo sapiens) (UniProt P11229); assay: Cholinergic receptor muscarinic 1 (CHRM1) small molecule antagonists, cell-based qHTS assay (AID 1963588); note: nearly all actives have a fitted effect of over 40% in size; note: potency is the fitted concentration of half-maximal effect
Chain of Muscarinic acetylcholine receptor M1 (Homo sapiens) (P11229 whole entry, looked up): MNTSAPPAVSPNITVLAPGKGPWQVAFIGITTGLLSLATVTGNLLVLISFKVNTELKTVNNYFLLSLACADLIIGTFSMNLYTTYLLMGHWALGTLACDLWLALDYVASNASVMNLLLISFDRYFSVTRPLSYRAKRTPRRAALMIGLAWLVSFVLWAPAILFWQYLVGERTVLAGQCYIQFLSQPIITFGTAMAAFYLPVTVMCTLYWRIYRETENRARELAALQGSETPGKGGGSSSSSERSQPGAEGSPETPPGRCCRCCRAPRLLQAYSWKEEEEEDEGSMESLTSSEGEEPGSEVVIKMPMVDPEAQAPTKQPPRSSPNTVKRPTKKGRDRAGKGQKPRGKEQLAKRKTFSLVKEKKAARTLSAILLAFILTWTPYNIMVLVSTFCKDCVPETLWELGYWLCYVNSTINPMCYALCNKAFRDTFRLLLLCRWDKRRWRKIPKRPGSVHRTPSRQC
Procedure, shortened: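 Compounds were tested at 15 concentrations in three independent runs. Dye-loaded CHRM1-CHO cells were exposed 5 min at room temperature before stimulation by acetylcholine added at 50nM. Intracellular calcium was read kinetically on FDSS for 3 min.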

[15] = biological target: Muscarinic acetylcholine receptor M1 (Homo sapiens) (UniProt P11229); assay: Cholinergic receptor muscarinic 1 (CHRM1) small molecule agonists, cell-based qHTS assay (AID 1963589); note: nearly all actives have a fitted effect of over 35% in size
Procedure, shortened: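 qHTS, 15-point titration, 3 independent runs: compounds pin-transferred onto dye-loaded CHRM1-CHO cells (human M1), calcium fluorescence followed every second to detect agonism.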

[16] = cAMP Responsive Elements (CRE) small molecule agonists, cell-based qHTS assay (AID 1963590)
Procedure, shortened: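 Quantitative HTS for CRE agonists: HEK 293T CRE-bla cells, overnight plating, 3 h compound incubation at 37 C/5% CO2, then 2 h room-temperature LiveBLAzer B/G FRET substrate loading.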

[17] = biological target: Beta-2 adrenergic receptor (Homo sapiens) (UniProt P07550); assay: Adrenergic beta2 receptor (ADRB2) small molecule antagonists, cell-based qHTS assay (AID 1963592); note: series mostly up to about 92 µM; nearly all actives have a fitted effect of over 50% in size
Chain of Beta-2 adrenergic receptor (Homo sapiens) (P07550 whole entry, looked up): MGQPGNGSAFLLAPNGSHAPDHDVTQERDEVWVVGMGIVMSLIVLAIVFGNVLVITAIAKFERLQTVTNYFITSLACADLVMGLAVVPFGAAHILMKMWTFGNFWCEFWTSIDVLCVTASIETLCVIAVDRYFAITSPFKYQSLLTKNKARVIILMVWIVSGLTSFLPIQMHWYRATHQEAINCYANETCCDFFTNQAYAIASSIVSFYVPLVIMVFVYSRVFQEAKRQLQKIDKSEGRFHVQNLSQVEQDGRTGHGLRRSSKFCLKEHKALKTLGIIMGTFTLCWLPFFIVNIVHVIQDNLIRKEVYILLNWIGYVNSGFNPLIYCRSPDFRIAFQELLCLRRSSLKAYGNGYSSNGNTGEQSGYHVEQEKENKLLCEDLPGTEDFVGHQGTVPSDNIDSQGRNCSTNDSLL
Procedure, shortened: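 Assay format: CHO-ADRB2 cells, 18-20hr seeding at 37C/5% CO2, then compound plus 1nM isoproterenol agonist mix for 0.5hr RT. Homogeneous time-resolved fluorescence cAMP detection after 1hr, expressed as 665/615 nm ratio.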

[18] = biological target: D(2) dopamine receptor (Homo sapiens) (UniProt P14416); assay: Dopamine D2 receptor (DRD2) small molecule agonists, cell-based qHTS assay (AID 1963594); note: nearly all actives have a fitted effect of over 35% in size
Chain of D(2) dopamine receptor (Homo sapiens) (P14416 whole entry, looked up): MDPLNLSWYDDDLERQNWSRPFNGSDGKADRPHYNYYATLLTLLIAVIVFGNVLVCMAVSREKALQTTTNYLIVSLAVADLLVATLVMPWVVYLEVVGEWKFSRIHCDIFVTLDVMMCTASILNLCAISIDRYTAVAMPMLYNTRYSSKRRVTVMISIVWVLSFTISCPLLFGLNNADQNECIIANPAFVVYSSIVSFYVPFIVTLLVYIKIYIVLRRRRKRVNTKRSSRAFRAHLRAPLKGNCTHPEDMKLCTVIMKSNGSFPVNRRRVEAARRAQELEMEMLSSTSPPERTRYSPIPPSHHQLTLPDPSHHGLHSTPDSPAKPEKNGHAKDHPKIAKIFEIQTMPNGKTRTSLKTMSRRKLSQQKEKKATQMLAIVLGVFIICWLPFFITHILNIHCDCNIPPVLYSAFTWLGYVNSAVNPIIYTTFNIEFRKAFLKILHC
Procedure, shortened: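 HEK293 cells stably expressing human DRD2, pre-treated with PDE inhibitor Ro20-1724 (0.1 mM final) and compound 10 min at room temperature, then stimulated with NKH477 (200nM […]) for 30 min. cAMP read by HTRF (665/620 nm).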

[19] = biological target: D(2) dopamine receptor (Homo sapiens) (UniProt P14416); assay: Dopamine D2 receptor (DRD2) small molecule antagonists, cell-based qHTS assay (AID 1963595; active = well fitted inhibition curve with a large enough effect in the signal ratio in the repeat runs, with a control signal flat; the % refers to the signal ratio)
Procedure, shortened: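 Human DRD2 antagonist qHTS measuring cAMP by HTRF. The cells are exposed to compound for 10 min, then to NKH477 (200 nM) and quinpirole (12 nM) for 30 min at RT, with Ro20-1724 (0.1 mM) present throughout.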

[20] = cAMP Responsive Elements (CRE) small molecule antagonists, cell-based qHTS assay (AID 1963591; active = well fitted inhibition curve with a large enough effect in the signal ratio in the repeat runs, not every such curve was filed as active; the % refers to the signal ratio)
Procedure, shortened: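 Fluorescence intensity from cleaved LiveBLAzer B/G substrate (2 h, room temperature) quantified CRE-bla activity in HEK 293T cells exposed 3 h to compound with 0.25 uM final NKH477.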

Measured: Potency

NCCc1ccc(O)cc1
4.17 µM (active) and inactive: [12]
active: [2] 29.8 µM | [13] 5.45 µM and 8.49 µM
not listed: [20]
inactive: all other assays above

FC(Cl)(Cl)Cl
not listed: [18]
inactive: all other assays above

Clc1cnc(Oc2ccc(Oc3ncc(Cl)cc3Cl)cc2)c(Cl)c1
not listed: [20]
inactive: all other assays above

CC(C)(C)C(=O)CCl
not listed: [14]
inactive: all other assays above

CNC(=O)Oc1ccccc1C1OCCO1
not listed: [14]
inactive: all other assays above

CN(C)C(=O)Nc1ccc(Cl)cc1
not listed: [14]
inactive: all other assays above

O=[N+]([O-])c1c(Cl)c(Cl)c(Cl)c(Cl)c1Cl
active: [2] 27.2 µM and 54.5 µM
not listed: [16]
inactive: all other assays above

CC1(C)C(=O)NC(=O)NC1=O
not listed: [14]
inactive: all other assays above

ClCC1CO1 (centres undefined)
not listed: [15] | [16]
inactive: all other assays above

N#CCc1ccccc1
not listed: [15]
inactive: all other assays above

CCN(CC)C1CCCCC1
not listed: [16]
inactive: all other assays above

CCCCCCCCCCCCCCCl
not listed: [15]
inactive: all other assays above

O=C(NCO)NCO
not listed: [14]
inactive: all other assays above

CC(C)=CCN1CC[C@@]2(C)c3cc(O)ccc3C[C@@H]1[C@@H]2C
active: [14] 9.28 µM
not listed: [15] | [19]
inactive: all other assays above

COc1ccc2c3c1O[C@H]1[C@H](O)CC[C@H]4[C@@H](C2)N(C)CC[C@@]341
not listed: [14]
inactive: all other assays above

CCCC(=O)Cl
not listed: [15]
inactive: all other assays above

COc1c(C(C)(C)C)cc([N+](=O)[O-])c(C)c1[N+](=O)[O-]
not listed: [15]
inactive: all other assays above

CCOP(=O)(CN(CCO)CCO)OCC
not listed: [15] | [19]
inactive: all other assays above

CC(C)C1(C)N=C(c2nc3ccccc3cc2C(=O)O)NC1=O (centres undefined)
not listed: [14]
inactive: all other assays above

CCCCCCI
not listed: [15] | [16] | [17] | [18]
inactive: all other assays above

CCCCC#N
not listed: [15]
inactive: all other assays above

CCCCCCC1CCOC1=O (centres undefined)
not listed: [14]
inactive: all other assays above

Cn1cc[n+](C)c1 (tested in a mixture with another compound)
not listed: [15] | [17]
inactive: all other assays above

BrCCBr
not listed: [14] | [19]
inactive: all other assays above

CCCCOCCOC(C)=O
not listed: [16] | [18]
inactive: all other assays above

Cl/C=C/Cl
not listed: [15]
inactive: all other assays above

CCCOC(=O)c1ccccc1C(=O)OCCC
not listed: [14]
inactive: all other assays above

O=NN1CCCCCC1
not listed: [15]
inactive: all other assays above

CCN(CCO)CCO
not listed: [15]
inactive: all other assays above

CC(C)NC(=O)N1CC(=O)N(c2cc(Cl)cc(Cl)c2)C1=O
not listed: [16]
inactive: all other assays above

ClCOCCl
not listed: [15]
inactive: all other assays above

C=CC1CC=CCC1 (centres undefined)
not listed: [15]
inactive: all other assays above
